Assay outcomes: PubChem, National Center for Advancing Translational Sciences (NCATS)
Shown are actives, neighbours in structure and some others; about 1% of the full set was active somewhere.
WRN inhibitor: WRN helicase (human) inhibition. Q14191. WRN helicase unwinding, fluorescent forked duplex, kinetic. Potency, µM (top dose mostly 114 µM), hits mostly inhibitors. hit rate 0.46% among 360,000. AID 651768; note: nearly all actives have a fitted effect of over 55% in size
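Screening of the MLSMR collection measured strand separation of a quenched forked DNA duplex (100 nM) by 20 nM WRN with 2 mM ATP, all final. Compounds were preincubated with enzyme 15 min at room temperature.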
RECQ1 inh: inhibitors of human RECQ1 DNA helicase; P46063; RECQ1 DNA unwinding, red fluorescence kinetic read; Potency, µM (top dose mostly 57.3 µM), actives largely listed as inhibitors; hit rate 0.54% among 240,000; note: nearly all actives have a fitted effect of over 30% in size
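RECQ1T1 50 nM; forked duplex (20 bp + 30-nt ss tails) 200 nM, ATP 2 mM final; pH 8.0, 2 mM MgCl2, 2.5 ug/ml poly(dI-dC); 15 min compound preincubation; discontinuous kinetic read over 2 h at RT.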
FEN1 inh-1: human FEN1 inhibition. P39748. Recombinant FEN1 flap cleavage, fluorescence, 15 min. Potency, µM (titrated, usually from 114 µM), actives largely listed as inhibitors. hit rate 0.35% among 390,000. AID 588795; note: nearly all actives have a fitted effect of over 65% in size
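Compounds are tested as a concentration series against 10 nM FEN1; after a 15 min room-temperature preincubation, 50 nM substrate starts cleavage, with plate reads at 0 and 15 min. Normalized responses are fitted by a Hill equation.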
L3MBTL1 inh: blocks human L3MBTL1; Q9Y468; Potency, µM (top dose mostly 57.1 µM), usual class: inhibitors; hit rate 0.66% among 230,000; AlphaScreen L3MBTL1–H3K9me1 peptide binding; note: nearly all actives have a fitted effect of over 60% in size
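L3MBTL1 50 nM + b-AHA-H3(1-15)K9me1 75 nM, 30 min RT; compound added, 30 min RT; streptavidin donor/Ni-chelate acceptor beads 10 ug/mL each final, 30 min RT dark; AlphaScreen read.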
APEX1 inh: inhibitors of human APE1 endonuclease; hit rate 0.35% among 350,000; Potency, µM (top dose mostly 65.8 µM), usual class: inhibitors; recombinant APE1, TAMRA/BHQ-2 abasic DNA cleavage fluorescence; AID 2517; note: nearly all actives have a fitted effect of over 55% in size
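APE1 at 0.75 nM preincubated 15 min at room temperature with compound. Reaction then started with 50 nM double-stranded THF-abasic substrate labelled with TAMRA/BHQ-2, and 525/598 nm fluorescence read kinetically. Activity taken as third-minus-first read difference, normalized to DMSO and NSC13755 controls.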
BLM helicase inh: inhibitors of human Bloom syndrome helicase BLM; recombinant BLM DNA unwinding, fluorescence dequenching; Potency, µM (titrated, usually from 56.1 µM), hits mostly inhibitors; hit rate 0.2% among 350,000; note: nearly all actives have a fitted effect of over 35% in size
Target sequence (P54132 whole entry, looked up): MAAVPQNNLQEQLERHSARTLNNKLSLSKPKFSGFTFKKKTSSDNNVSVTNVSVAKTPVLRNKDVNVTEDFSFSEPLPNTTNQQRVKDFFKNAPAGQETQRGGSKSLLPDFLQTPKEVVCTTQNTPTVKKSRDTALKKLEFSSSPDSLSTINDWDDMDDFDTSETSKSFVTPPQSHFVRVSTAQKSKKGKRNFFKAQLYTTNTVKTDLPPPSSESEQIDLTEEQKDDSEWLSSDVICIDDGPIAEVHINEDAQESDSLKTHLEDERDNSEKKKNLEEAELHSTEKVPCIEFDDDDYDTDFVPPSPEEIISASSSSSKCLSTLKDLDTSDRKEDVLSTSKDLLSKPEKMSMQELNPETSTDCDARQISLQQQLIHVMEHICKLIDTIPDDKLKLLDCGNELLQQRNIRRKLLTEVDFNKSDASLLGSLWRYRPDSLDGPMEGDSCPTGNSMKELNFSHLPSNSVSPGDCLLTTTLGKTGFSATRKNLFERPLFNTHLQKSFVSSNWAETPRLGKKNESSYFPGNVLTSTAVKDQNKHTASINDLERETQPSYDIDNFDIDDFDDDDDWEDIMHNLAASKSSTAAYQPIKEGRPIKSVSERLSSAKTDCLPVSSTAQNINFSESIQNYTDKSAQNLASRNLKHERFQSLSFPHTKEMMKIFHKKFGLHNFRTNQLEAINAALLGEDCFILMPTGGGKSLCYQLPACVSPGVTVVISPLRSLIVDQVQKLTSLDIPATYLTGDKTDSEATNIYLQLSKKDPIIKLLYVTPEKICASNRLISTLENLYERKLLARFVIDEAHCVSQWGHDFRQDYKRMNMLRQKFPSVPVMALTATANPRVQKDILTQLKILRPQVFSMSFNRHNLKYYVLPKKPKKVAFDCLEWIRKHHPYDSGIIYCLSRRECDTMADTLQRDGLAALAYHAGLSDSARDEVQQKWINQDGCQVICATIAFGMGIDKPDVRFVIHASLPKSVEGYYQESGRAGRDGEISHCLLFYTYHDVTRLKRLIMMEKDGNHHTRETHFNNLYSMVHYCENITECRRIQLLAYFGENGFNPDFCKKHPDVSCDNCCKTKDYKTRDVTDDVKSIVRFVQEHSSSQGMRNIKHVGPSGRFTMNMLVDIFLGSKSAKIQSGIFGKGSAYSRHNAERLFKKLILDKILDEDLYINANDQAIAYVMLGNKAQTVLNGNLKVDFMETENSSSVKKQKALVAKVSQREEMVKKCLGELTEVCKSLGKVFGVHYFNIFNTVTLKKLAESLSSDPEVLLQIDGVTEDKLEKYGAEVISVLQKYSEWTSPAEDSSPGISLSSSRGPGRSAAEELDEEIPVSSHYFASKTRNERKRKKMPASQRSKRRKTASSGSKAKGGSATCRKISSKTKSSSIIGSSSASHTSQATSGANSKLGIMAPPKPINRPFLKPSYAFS
FEN1 inh-2: confirmation of human FEN1 inhibitors; shares compounds with FEN1 inh-1; FEN1 flap cleavage, TAMRA/BHQ2 fluorogenic DNA substrate; Potency, µM, actives largely listed as inhibitors; hit rate 79% among 880; note: nearly all actives have a fitted effect of over 60% in size
Hits are given with their value; [ ] = remark or other dose. Calls come from the whole dose curve; as a rule, active = well fitted curve in the direction sought with a large enough effect; inconclusive = small, poorly fitted or top-dose-only effect, or another doubt; inactive = no such curve, though single readings can be large; an effect the other way counts as inactive or inconclusive.

COc1ccccc1CNC(=O)c1c(O)nc2c(C)cccn2c1=O was read as FEN1 inh-1 inactive and BLM helicase inh inactive.
`Cc1ccc(NC(=O)N2CCCC2C(=O)Nc2ccc3c(c2)OCCO3)cc1` (stereo not given) gave WRN inhibitor inactive, FEN1 inh-1 inactive, APEX1 inh inactive and BLM helicase inh inactive.
For Cc1cc(C)cc(N=Cc2ccc([N+](=O)[O-])s2)c1 the results were WRN inhibitor inactive[11.6 µM], RECQ1 inh inactive, FEN1 inh-1 inconclusive, L3MBTL1 inh 8.91µM, APEX1 inh inactive, BLM helicase inh inactive and FEN1 inh-2 5.36.
For CC(=O)Nc1sc2c(c1-c1nc3ccccc3s1)CCCN(C(C)C)C2 the results were FEN1 inh-2 7.57.
CCN(CC)CCCNC(=O)c1cc2c(-c3cccc(OC)c3)nn(C)c2s1 was read as WRN inhibitor inactive, FEN1 inh-1 inconclusive, APEX1 inh inactive, BLM helicase inh inactive and FEN1 inh-2 inconclusive.
`CS(=O)(=O)c1ccc2nc(NC(=O)c3cccc(NS(=O)(=O)c4ccc(F)c(F)c4)c3)sc2c1` gave WRN inhibitor inconclusive, RECQ1 inh inactive, FEN1 inh-1 inactive, L3MBTL1 inh inactive, APEX1 inh inactive and BLM helicase inh inactive.
CCN(CC)CCCNC(=O)c1cc2c(Cl)nc3ccccc3c2s1 was read as WRN inhibitor inactive, RECQ1 inh inactive, FEN1 inh-1 45µM, APEX1 inh inactive, BLM helicase inh inactive and FEN1 inh-2 67.
CCOc1ccc2c(C)nc(NC3=NC(C)(C)C=C(C)N3)nc2c1 was read as WRN inhibitor inactive, RECQ1 inh inactive, FEN1 inh-1 44.7µM, L3MBTL1 inh inactive, APEX1 inh inactive, BLM helicase inh inactive and FEN1 inh-2 26.9.
Screening COc1ccc(CCNC(=O)Cn2nc(C)c3c(C)n(-c4ccc(C)cc4)nc3c2=O)c(OC)c1 returned FEN1 inh-1 inconclusive, L3MBTL1 inh inactive, APEX1 inh inactive, BLM helicase inh inconclusive and FEN1 inh-2 48.
O=C1N=c2ccccc2=C1c1sc(Nc2ccc(O)cc2)nc1O was read as WRN inhibitor inconclusive, RECQ1 inh inactive, FEN1 inh-1 inconclusive, APEX1 inh inconclusive, BLM helicase inh inconclusive and FEN1 inh-2 76.
C(=N\Nc1nc(-c2ccccc2)cs1)/c1cccnc1 was read as WRN inhibitor inactive, RECQ1 inh inactive, FEN1 inh-1 inactive, L3MBTL1 inh inactive, APEX1 inh inactive and BLM helicase inh inactive.
C[C@@H]1C/C=C/C=C/C=C/C=C/[C@H](O[C@@H]2O[C@H](C)[C@@H](O)[C@H](N)[C@@H]2O)C[C@@H]2O[C@](O)(C[C@@H](O)C[C@H]3O[C@@H]3/C=C/C(=O)O1)C[C@H](O)[C@H]2C(=O)O was read as APEX1 inh inactive.
Screening CCOc1ccccc1CNC(=O)c1ccc(NC(=O)N2CC(C)Sc3ccccc32)cc1 (stereo not given) returned FEN1 inh-1 inactive and BLM helicase inh inactive.
For Oc1ccc(/C=N/N=C(c2ccccc2)c2ccccc2)c(O)c1O the results were WRN inhibitor 6.7µM, RECQ1 inh inactive, FEN1 inh-1 inconclusive, L3MBTL1 inh 3.55µM, APEX1 inh inconclusive, BLM helicase inh inconclusive and FEN1 inh-2 47.8.
CC(=O)Nc1ccc(-c2csc(N3CCC(C(N)=O)CC3)n2)cc1 was read as APEX1 inh inactive.
Cc1nc2c(c(=O)n1Cc1ccccc1Cl)c1nc3ccccc3nc1n2Cc1ccco1 was read as RECQ1 inh inactive, APEX1 inh inactive and BLM helicase inh inactive.
Screening CCOC(=O)c1scc(-c2ccc(C)cc2)c1S(=O)(=O)N1CCN(c2ccccc2F)CC1 returned FEN1 inh-1 inactive and BLM helicase inh inactive.
Screening CN1C(=O)CC2(C=CC(=O)C=C2OC(=O)c2ccccc2)c2ccccc21 (stereo not given) returned RECQ1 inh inactive, FEN1 inh-1 inactive, APEX1 inh inactive and BLM helicase inh inactive.
`CC1CCCCC1NC(=S)NC(=O)c1ccccc1Cl` (stereo not given) gave WRN inhibitor inactive, FEN1 inh-1 inactive, L3MBTL1 inh inactive and APEX1 inh inactive.
Screening O=C(O)/C=C/c1cn(-c2ccccc2)nc1-c1ccc(-c2ccc([N+](=O)[O-])cc2)o1 returned WRN inhibitor 50µM, RECQ1 inh inactive, FEN1 inh-1 inconclusive, L3MBTL1 inh inactive, APEX1 inh inactive, BLM helicase inh inconclusive and FEN1 inh-2 76.
Screening Nc1c(Cl)cc(-c2[nH]c3cc(C(=O)NCCO)ccc3c(=O)c2O)cc1Cl returned WRN inhibitor inactive, FEN1 inh-1 18µM, L3MBTL1 inh inactive, APEX1 inh inactive, BLM helicase inh inactive and FEN1 inh-2 30.
`Cc1cc(C2(c3ccc(O)c(C)c3)OC(=O)c3ccccc32)ccc1O` gave WRN inhibitor inactive, RECQ1 inh inactive, FEN1 inh-1 inactive, L3MBTL1 inh inconclusive, APEX1 inh inconclusive and BLM helicase inh inactive.
Screening O=C(COC(=O)c1ccc([N+](=O)[O-])o1)Nc1cccc(S(=O)(=O)N2CCOCC2)c1 returned WRN inhibitor inactive, RECQ1 inh inactive, FEN1 inh-1 28µM, L3MBTL1 inh inactive, APEX1 inh inactive, BLM helicase inh inactive and FEN1 inh-2 19.
For CN(CCC#N)c1ccc(/C=C/c2ccnc3ccccc23)cc1 the results were FEN1 inh-1 inactive.
For CC(=O)Nc1sc2c(c1-c1nc3ccccc3s1)CN(C(C)C)CC2 the results were FEN1 inh-1 6.31µM, L3MBTL1 inh inactive, APEX1 inh 11.9µM and FEN1 inh-2 10.7.
`Cc1ccccc1NP1(=O)OCCCN1Cc1ccccc1Cl` (stereo not given) gave WRN inhibitor inactive and FEN1 inh-1 inactive.
`CCc1ccc(NC(=O)C2CC=CCC2C(=O)O)cc1` (stereo not given) gave WRN inhibitor inactive, RECQ1 inh inactive, FEN1 inh-1 inactive, L3MBTL1 inh inactive, APEX1 inh inactive and BLM helicase inh inactive.
`O=c1[nH]c2cnn(-c3ccccc3)c2c(=O)n1O` gave WRN inhibitor inactive[11.6 µM], FEN1 inh-1 0.5µM and FEN1 inh-2 21.
Screening COc1ccc(C)cc1NC(=O)COC(=O)c1ccc([N+](=O)[O-])o1 returned WRN inhibitor inactive, RECQ1 inh inactive, FEN1 inh-1 inactive, APEX1 inh inactive and BLM helicase inh inactive.
For Oc1ccc(CNc2cccnc2)c2cccnc12 the results were FEN1 inh-2 37.9.
`CCOc1ccc2nc(NC3=NC(C)(C)C=C(C)N3)nc(C)c2c1` gave WRN inhibitor inactive, RECQ1 inh inactive, FEN1 inh-1 39.8µM, APEX1 inh inactive, BLM helicase inh inactive and FEN1 inh-2 16.9.
`CC(=O)Nc1sc2c(c1-c1nc3ccccc3s1)CCN(C)C2` gave FEN1 inh-2 5.36.
`CC(=O)Nc1sc2c(c1-c1nc3ccccc3s1)CCOC2` gave FEN1 inh-2 inconclusive.
For CN(C)c1ccc(C(=S)Nc2ccccc2)cc1 the results were WRN inhibitor inactive, RECQ1 inh inactive, FEN1 inh-1 inactive, L3MBTL1 inh inactive, APEX1 inh inactive and BLM helicase inh inactive.
For CN(C)S(=O)(=O)c1cccc(NC(=O)COC(=O)c2ccc([N+](=O)[O-])o2)c1 the results were WRN inhibitor inactive, RECQ1 inh inactive, FEN1 inh-1 50µM, L3MBTL1 inh inactive, APEX1 inh inactive, BLM helicase inh inactive and FEN1 inh-2 19.
